Bioassay records as filed in PubChem.
aSyn 5UTR act = Activators working through SNCA 5'UTR binding (MLPCN); alpha-synuclein 5'UTR reporter, activators screen; activity score, % (tested at 7.5 µM), hits read low; hit rate 7.1% among 300,000; AID 1814; in the data active means activity score below about -60%
* = called active by the depositor. Not all results are given here.

SMILES	aSyn 5UTR act
O=C(N/N=C/c1cc([N+](=O)[O-])ccc1O)c1cc(-c2ccccc2)nc2ccccc12	81
COc1ccc(C2=Nn3c(nnc3-c3ccc(OC)cc3)SC2)cc1	100
O=C(Nc1ccc(N2CCCC2)c(Cl)c1)c1cccs1	-114*
N#Cc1ccccc1NC(=O)CSc1nccn1CCc1ccccc1	-149*
Cc1ccc(-n2nnc(-c3nccs3)n2)cc1	95
C#CC[N+](C)(C)CCCCCCCCC	65
Oc1ccccc1N=Cc1sc2ccccc2c1Cl	-104*
COc1ccc(-c2csc(N3CCC(c4ccccc4)C3)n2)cc1 (stereo not drawn)	-114*
Oc1ccc(Br)cc1/C=N/n1cnc2ccccc21	-262*
Nc1c(C(=O)c2ccc(Cl)cc2)sc2nc3c(cc12)CCC3	-108*
c1ccc2oc(-c3ccn[nH]3)cc2c1	-120*
Cc1cc(=O)oc2cc(OCc3cc4c(cc3Cl)OCO4)ccc12	-66*
Cc1ccc(C(=O)Nc2ccc(S(=O)(=O)NCc3ccco3)cc2)cc1	-92*
N#C/C(=C\c1ccc(O)c([N+](=O)[O-])c1)c1nc2ccccc2s1	-66*
CC(C)c1cc2c(c(O)c1O)[C@@]13CCCC(C)(C)C1CC2OC3=O (stereo partly drawn)	-126*
COc1ccc(C(=O)N2CCN(Cc3ccc4c(c3)OCO4)CC2)cc1[N+](=O)[O-]	46
O=C(Nc1cccnc1)c1ccc(CSc2ccccc2)cc1	-115*
O=C(NC1CCCCCC1)c1ccc(N2CCCC2=O)cc1	-101*
CC1CCCN(C(=O)CSc2nc3ccccc3o2)C1 (stereo not drawn)	-99*
Cc1ccc2oc(-c3cccc(NC(=S)NC(=O)c4cccs4)c3)nc2c1	-153*
CCCCN1C(=O)/C(=C/C=C2/CC(C)(C)CN2C)SC1=S	-134*
CC1=Nc2cc(C(=O)NCC3CCCO3)ccc2Sc2ccc(Br)cc21 (stereo not drawn)	-113*
Nc1ccc2c(c1Cl)C(=O)c1ccc(N)c(Cl)c1C2=O	-88*
Cc1ccc(N/N=C(\C#N)C(=N)N2CCOCC2)cc1	-141*
S=C(Nc1ccc(Cl)cc1)c1nc2ccccc2s1	-127*
SMILES	aSyn 5UTR act
O=[N+]([O-])c1ccc(Sc2n[nH]c(-c3ccccc3)n2)nc1	-73*
Cc1[nH]c2ccccc2c1C(=O)COc1ccccc1	-113*
Nc1c(-c2cccc(Cl)c2)cnn1-c1ccccc1	-122*
N#Cc1cc(C#N)c(N2CCN(c3ccccn3)CC2)nc1N	-204*
CCCCOc1cccc(C(=O)Nc2ccc(NC(=O)c3cccs3)cc2)c1	64
CCOc1ccc(/C=C2/SC(=O)NC2=S)cc1	-95*
COc1ccc(C2=NN(c3ccccc3)C(c3ccc(OC)c(OC)c3)C2)cc1 (stereo not drawn)	-76*
O=C(CSc1ccccn1)Nc1ccc2c(c1)CCC2	-77*
Cc1cccc(/C=N/c2sc3c(c2C#N)CCN(Cc2ccccc2)C3)c1O	-74*
CCCOc1ccc(C2=NNC(=O)CC2)cc1	77
O=C(/C=C/c1ccc(F)cc1)NC(=S)NNC(=O)c1cnccn1	95
CCOc1cc(CNc2ccc3c(c2)OCCO3)cc(Br)c1OC	95
COc1cc(C(=O)OCC(=O)Nc2cc(C)on2)ccc1OCc1ccccc1Cl	-111*
COc1cc2c(cc1NC(=O)C(C)OC(=O)/C=C/c1ccc(OC(F)F)cc1)oc1ccccc12 (stereo not drawn)	-150*
Cc1ccc(N2C(=O)c3ccccc3NC2C(C)Cc2ccc3c(c2)OCO3)cc1 (stereo not drawn)	-68*
Cc1cccc2sc(NC(=O)c3ccc(Cl)s3)nc12	-199*
CN1CCN(CCOc2ccc(-c3ccccc3)cc2)CC1	-110*
O=C(Nc1ccc(CN2CCOCC2)cc1)c1ccccc1F	-76*
CC(=O)N1CCc2cc(S(=O)(=O)NCCC(=O)Nc3ccc4c(c3)OCCO4)ccc21	-176*
Cc1ccc(Oc2ccc(/C=N/O)cn2)cc1	-83*
O=C(O)c1ccccc1CSc1nc2ccccc2o1	-114*
Cn1cc(/C=C2\SC(=O)N(c3ccccc3)C2=O)c2ccccc21	-217*
Cc1c(NC(=O)c2cc(C3CC3)on2)c(=O)n(-c2ccccc2)n1C	-62*
Cc1cc(OCc2cc(C(=O)NC(C)c3c(C)nn(C)c3C)no2)cc(C)c1Cl (stereo not drawn)	-114*
O=C(c1cc(-c2ccc(Br)cc2)on1)N1CCCCCC1	-145*
SMILES	aSyn 5UTR act
COC(=O)c1cc(Cl)c(NC(=O)c2cc3ccccc3o2)cc1OC	-154*
CC(C)Cn1c(/C=C/c2ccccc2)nc2ccccc21	-114*
C/C(=N\Nc1ccc(C)c(Cl)c1)c1ccncc1	-77*
O=C(Nc1ccc2c(c1)ncn2C1CCCCC1)c1ccco1	-117*
NC(=O)c1ccc(NC(=O)C#Cc2ccccc2)cc1	-112*
Cc1cccc(NC(=O)c2cnc3scc(C)n3c2=O)c1	-181*
Cc1cccc(N=C/C(C(=O)C(F)(F)F)=C(\O)c2ccco2)c1	-167*
CCOC(=O)c1c(NC(=O)CSc2nc3ccccc3[nH]2)sc2c1CC(C)(C)NC2(C)C	-101*
COc1cccc(Nc2nc3ccc(OC)cc3s2)c1	-168*
CC(O)CNc1nc2sc3c(c2c(=O)n1Cc1ccco1)CCCCC3 (stereo not drawn)	-103*
Cc1ccc(-c2nn(-c3ccccc3)cc2C(=O)Nc2ccc(C)c(S(=O)(=O)N3CCOCC3)c2)cc1	-110*
CCOC(=O)c1cc(=O)n2c(nc3ccccc32)[nH]1	-99*
Fc1ccccc1/C=N/Nc1ncnc2ccccc12	-241*
Cc1ccc(C)c(NC(=O)c2cc(-c3cc(C)ccc3O)n[nH]2)c1	-211*
COc1ccc(Nc2nc(-c3cccs3)cs2)cc1	-205*
CCc1c(-c2ccccc2)nc2sc3c(c2c1N)CCCC3	-113*
CC(=O)c1ccccc1NC(=O)c1ccc2c(c1)NC(=O)C(C)S2 (stereo not drawn)	-135*
CCOc1ccc(NC(=O)c2ccc(CC)s2)c([N+](=O)[O-])c1	-168*
Cc1ccc(-n2nc(C)c3c2OC(N)=C(C#N)C3c2ccc(F)cc2)cc1 (stereo not drawn)	-75*
CSc1nc2ccc(NC(=O)NC(=O)c3c(F)cccc3F)cc2s1	-125*
CN1CCN(c2nc(Nc3cccc(C(F)(F)F)c3)nc(N3CCOCC3)n2)CC1	-69*
CC(=O)Nc1ccc(/C(C)=N\NC(=O)c2ccc(-c3ccccc3)cc2)cc1	96
O=c1c2ccccc2oc2nc(-c3ccco3)n(-c3ccccc3)c(=O)c12	-251*
CCn1cc(Br)c(C(=O)Nc2cccc(SC)c2)n1	-141*
COc1cc(Cn2c(-c3nonc3N)nc3ccccc32)ccc1C	96
SMILES	aSyn 5UTR act
Clc1ccc(/C=N/Nc2ncnc3ccccc23)cc1Cl	-318*
COC(=O)C1(Cc2cc(-c3ccccc3)no2)CCN(C(=O)OC(C)(C)C)CC1	-82*
O=C(Nc1nnc(C2CCCCC2)s1)c1ccc(Br)s1	-219*
Cc1ccnc(NC(=O)c2ccc(Br)s2)c1	-115*
O=C(NCCSc1ccccc1)c1ccccc1	-191*
CSc1nc2ncc(-c3ccsc3)c(N)n2n1	-62*
Nc1nc(-c2cc(-c3ccccc3)no2)cs1	-174*
Cc1[nH]c2ccccc2c1C(=O)NS(=O)(=O)Nc1ccc(Cl)cc1	-82*
C/C(=N\Nc1ccccn1)c1ccc(N2CCOCC2)cc1	-156*
Cn1c(SCc2ccccc2Cl)nnc1-c1cnccn1	-92*
CCCC(=O)Nc1nnc(-c2ccc3c(c2)OCO3)s1	-141*
Cc1ccc(-c2c(C)sc(=NC(=O)c3ccco3)n2C)cc1	-123*
Cc1ccc(OCc2csc(N)n2)cc1	-108*
C=CCn1c(O)c(N=NC(=S)Nc2ccc(OC)cc2)c2ccccc21	84
